The results in this text go back to PubChem BioAssay (Tox21).

For assay [1], the target named is Thyrotropin receptor (Homo sapiens) (UniProt P16473). Put plainly: qHTS assay to identify small molecule agonists of the thyroid stimulating hormone receptor (TSHR) signaling pathway (AID 1224843; calls by dose curve; further: nearly all actives have a fitted effect of over 45% in size). In a few lines:
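TSHR-HEK293 cells in agonist mode, 30 min room-temperature step, then cAMP measured by competitive HTRF (cAMP-d2 with anti-cAMP cryptate) after 1 h at room temperature. Tested at 15 concentrations in triplicate.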
Background: qHTS replaces the single test concentration by a dilution series.

The nature of assay [2]: qHTS assay to identify small molecule agonists of the hypoxia (HIF-1) signaling pathway - cell viability counter screen (AID 1224844; calls by dose curve; further: nearly all actives have a fitted effect of over 50% in size). In a few lines:
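HRE-bla ME-180 cells, 2,000/well in 0.5% dialyzed FBS medium, treated 17 h at 37C with compounds. Viability read in the same wells as the bla reporter, by CellTiter-Glo luminescence after 30 min at room temperature.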

Assay [3] can be described thus: qHTS assay to identify small molecule agonists of H2AX (AID 1224845; active means well fitted activation curve with a large enough effect in the signal ratio in the repeat runs, not every such curve was filed as active; the % refers to the signal ratio). The method in brief: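 Wild-type CHO-K1 cells, plated overnight, exposed 3hr at 37C to 15 concentrations (0.76% DMSO final). Lysed, then HTRF anti-pH2AX (S139) cryptate and anti-H2AX-d2 antibodies, 24 hr room temperature; 665/620 nm emission read.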
A short description of assay [4]: qHTS assay to identify small molecule antagonists of the estrogen related receptor (ERR) signaling pathway from Tox21 library (AID 1224848). Further: nearly all actives have a fitted effect of over 50% in size. The method in brief:
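ERR reporter cell line (from NTP) seeded 2,000 cells/well, rested 6 h at 37 C/5% CO2, then pin-dosed with compounds in DMSO. After 18 h at 37 C, ONE-Glo added; luminescence read after 30 min at room temperature.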

Assay [5] is described as follows: qHTS assay to identify small molecule agonists of the estrogen related receptor (ERR) signaling pathway from Tox21 library (AID 1224849; calls by dose curve; further: nearly all actives have a fitted effect of over 15% in size). As to conditions: ERR reporter cell line, ONE-Glo luciferase, 18 h. The method in brief:
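ERR reporter cells (NTP line) pre-incubated 6 hours at 37 C, then exposed to compounds for 18 hours at 37 C. ONE-Glo luciferase luminescence was read after 30 minutes at room temperature.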

The nature of assay [6]: qHTS RealTime-Glo MT Cell Viability Assay in HepG2 cells - 24 hour (AID 1224867). Further: nearly all actives have a fitted effect of over 50% in size. In a few lines:
(§1)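 Real-time, nonlytic viability: 600 HepG2 cells/well mixed with NanoLuc enzyme plus prosubstrate; 5 h settle, compound (DMSO) added by pintool; luminescence monitored over 40 h at 37 C.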

Assay [7] in a line: qHTS RealTime-Glo MT Cell Viability Assay in HEK293 cells - 32 hour (AID 1224868). Further: top concentration of the series differs between compounds; nearly all actives have a fitted effect of over 50% in size. In a few lines: (§2)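 Cells + reagent dispensed (600 cells/well, HEK293) → 5 h at 37 C/5% CO2 → 23 nL compound in DMSO pinned → 40 h at 37 C → luminescence read at 0, 8, 16, 24, 32, 40 h.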
A short description of assay [8]: A CellTox Green Cytotoxicity Assay to monitor cytotoxicity in HEK293 cells - 0 hour (AID 1224869). Further: nearly all actives have a fitted effect of over 50% in size. Further: potency means the concentration at half of the fitted maximal effect. In a few lines:
(§3)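 HEK293 cells, 600/well, were preincubated 5 hours and then exposed to compounds at 37 C for up to 40 hours. A cell-impermeant cyanine dye staining dead-cell DNA was read by fluorescence at 0, 8, 16, 24, 32 and 40 h time points.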

Assay [9] is described as follows: qHTS RealTime-Glo MT Cell Viability Assay in HepG2 cells - 40 hour (AID 1224870). Further: nearly all actives have a fitted effect of over 50% in size. In a few lines: (§4)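 HepG2 cells (600/well) mixed with RealTime-Glo MT reagent, settled 5 h at 37 C/5% CO2 before compound addition. Nonlytic NanoLuc luminescence from viable-cell prosubstrate reduction read repeatedly during 40 h treatment at 37 C.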
The nature of assay [10]: A CellTox Green Cytotoxicity Assay to monitor cytotoxicity in HEK293 cells - 40 hour (AID 1224871). Further: nearly all actives have a fitted effect of over 45% in size. Further: potency means the concentration at half of the fitted maximal effect. The method in brief: as §3
Assay [11] in a line: qHTS RealTime-Glo MT Cell Viability Assay in HEK293 cells - 16 hour (AID 1224872). The method in brief:
as §2

A short description of assay [12]: qHTS RealTime-Glo MT Cell Viability Assay in HepG2 cells - 8 hour (AID 1224873). Further: nearly all actives have a fitted effect of over 55% in size. In a few lines: as §4
A short description of assay [13]: qHTS RealTime-Glo MT Cell Viability Assay in HEK293 cells - 40 hour (AID 1224874). Further: nearly all actives have a fitted effect of over 50% in size. Particulars: RealTime-Glo luminescence; max response: stronger effect = lower value. The method in brief:
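600 cells/well were plated with the nonlytic NanoLuc/prosubstrate reagent, pre-incubated 5 h, then given 23 nL of compound in DMSO. Incubation at 37 C for 40 h, with luminescence from viable-cell-reduced substrate read repeatedly from 0 h.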

The nature of assay [14]: A CellTox Green Cytotoxicity Assay to monitor cytotoxicity in HepG2 cells - 16 hour (AID 1224876). Further: nearly all actives have a fitted effect of over 45% in size. Further: potency means the concentration at half of the fitted maximal effect. In a few lines:
(§5)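 HepG2 cells, 600/well, preincubated 5 h with CellTox Green dye, then exposed to Tox21 compounds in DMSO at 37 C for up to 40 h. Dead-cell DNA fluorescence read at the indicated time point.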

The nature of assay [15]: qHTS RealTime-Glo MT Cell Viability Assay in HepG2 cells - 32 hour (AID 1224877). Further: nearly all actives have a fitted effect of over 55% in size. The method in brief:
as §1

Assay [16] in a line: A CellTox Green Cytotoxicity Assay to monitor cytotoxicity in HepG2 cells - 24 hour (AID 1224878). Further: nearly all actives have a fitted effect of over 45% in size. Further: potency means the concentration at half of the fitted maximal effect. In a few lines:
as §5

The nature of assay [17]: A CellTox Green Cytotoxicity Assay to monitor cytotoxicity in HepG2 cells - 40 hour (AID 1224879). Further: nearly all actives have a fitted effect of over 40% in size. Further: potency means the concentration at half of the fitted maximal effect. The method in brief: as §5
Assay [18] in a line: qHTS assay to identify small molecule agonists of the hypoxia (HIF-1) signaling pathway (AID 1224846; active means well fitted activation curve with a large enough effect in the signal ratio in the repeat runs, not every such curve was filed as active; the % refers to the signal ratio). The method in brief:
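HRE-bla ME-180 beta-lactamase reporter cells in medium with 0.5% dialyzed FBS, pre-incubated 5 h then exposed to compounds 17 h at 37C, 5% CO2; reporter induction read with CCF4-AM FRET substrate.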

Assay [19] can be described thus: A CellTox Green Cytotoxicity Assay to monitor cytotoxicity in HEK293 cells - 24 hour (AID 1224875). Further: nearly all actives have a fitted effect of over 45% in size. In a few lines: as §3
The nature of assay [20]: qHTS assay to identify small molecule agonists of H2AX - cell viability counter screen (AID 1224847; calls by dose curve; further: top concentration of the series differs between compounds; nearly all actives have a fitted effect of over 30% in size). The method in brief:
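Cytotoxicity counter screen in wild-type CHO-K1 cells: a 3 hr compound treatment at 37C across 15 concentrations, followed by CellTiter-Glo luminescence to gauge viable cells.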

Molecules are shown by their SMILES. “And” between values parts separate entries of the source, which are not always exact repeats. Equal entries are not always repeated. Records with an inconclusive call do not appear. Some structures have more than one record in an assay (separate samples or runs), and their calls can disagree. The source made the active and inactive calls. Unless noted, the call rests on the fitted dose curve; in most records, active means well fitted curve in the direction sought with a large enough effect in the repeat runs; inconclusive means weak or mixed curves; inactive means no such curve, though single readings can be large; an effect the other way counts as inactive or inconclusive.
On the % scale 0 is the no-effect control and ±100 the full control effect.

Sequence of Thyrotropin receptor (Homo sapiens) (P16473 whole entry, looked up): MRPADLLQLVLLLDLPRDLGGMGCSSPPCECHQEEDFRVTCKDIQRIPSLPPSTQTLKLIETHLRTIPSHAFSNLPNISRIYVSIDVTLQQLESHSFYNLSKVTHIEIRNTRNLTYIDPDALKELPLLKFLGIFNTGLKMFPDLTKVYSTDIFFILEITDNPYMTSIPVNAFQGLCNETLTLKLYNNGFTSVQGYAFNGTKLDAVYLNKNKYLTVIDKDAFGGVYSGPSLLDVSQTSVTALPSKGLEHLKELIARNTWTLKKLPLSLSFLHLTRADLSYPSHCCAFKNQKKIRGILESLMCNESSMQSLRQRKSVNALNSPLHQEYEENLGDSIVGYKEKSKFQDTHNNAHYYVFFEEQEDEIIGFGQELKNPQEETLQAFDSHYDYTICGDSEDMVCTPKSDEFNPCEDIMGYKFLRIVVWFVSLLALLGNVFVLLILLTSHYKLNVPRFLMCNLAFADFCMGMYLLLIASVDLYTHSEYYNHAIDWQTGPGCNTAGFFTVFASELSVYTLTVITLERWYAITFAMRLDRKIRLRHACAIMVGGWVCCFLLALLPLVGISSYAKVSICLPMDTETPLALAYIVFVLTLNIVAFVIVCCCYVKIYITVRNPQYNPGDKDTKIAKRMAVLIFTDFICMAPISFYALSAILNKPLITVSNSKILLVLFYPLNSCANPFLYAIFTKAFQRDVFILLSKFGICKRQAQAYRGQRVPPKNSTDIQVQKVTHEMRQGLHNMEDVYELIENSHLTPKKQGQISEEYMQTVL

As for `CC(C)c1cccc(C(C)C)c1O`, the Potency entry in assay [1], in assay [2], in assay [3], in [4] and in [7] was “inactive” throughout. Moreover, the activity change, positive = activation in assay [5] (at 42.5 µM (top of the series)) is -0.995% (inactive); in assay [5] (at 92.4 µM (top of the series)) it was -9.76% (inactive) and -27.6% (inactive). In addition, the result in [6], in [9], in assay [11], in assay [12] and in [15] was inactive. For the same compound, the Potency entry in [8] is “inactive and 38.9 µM (active)”; in assay [10], 24.5 µM (active) and 43.6 µM (active) and inactive; in assay [14], 43.6 µM (active) and inactive; in assay [16], 43.6 µM (active) and inactive; in assay [17], 43.6 µM (active) and inactive. For the same compound, in assay [13], the max response is -0.191% (inactive) and -2.39% (inactive) and 0.656% (inactive).

As to `N#Cc1cccc(C#N)c1`, the Potency entry in assay [1], in [2], in [3], in [7], in [8] and in [10] was “inactive” each time. The Potency entry in assay [19], in assay [14] and in assay [17] was “inactive” each time. Besides, the call in assay [18], in assay [6], in assay [9], in assay [11], in [12] and in [15] was inactive. Further, the max response in assay [13] was 2.43% (inactive) and 3.42% (inactive).

Take `NNc1ccccc1`: the Potency result in assay [1], in assay [2], in assay [3], in assay [7], in assay [8] and in [10] was “inactive” throughout. Also, the Potency entry in assay [19], in assay [14] and in assay [17] was “inactive” in each case. The call in assay [18], in [6], in [9], in assay [11], in assay [12] and in assay [15] was inactive. The max response in assay [13] was 3.45% (inactive) [middle of 5 runs].

As for `Nc1ccc([As](=O)(O)O)cc1`, the Potency entry in assay [1], in assay [2], in [3], in assay [20], in assay [7] and in assay [8] was “inactive” in each case. Besides, the Potency result in [10], in assay [19], in [14] and in [17] was “inactive” throughout. Moreover, the outcome in assay [18], in assay [6], in assay [9], in [11], in assay [12] and in [15] was inactive.

For `C=CC(=O)OCC(CC)CCCC` (stereo not drawn), the Potency entry in assay [1], in assay [2], in [3], in [20], in [4] and in assay [7] was “inactive” throughout. The Potency result in assay [8], in assay [10], in assay [19], in assay [14] and in assay [17] was “inactive” throughout. The call in [18], in assay [6], in assay [9], in assay [11], in assay [12] and in [15] was inactive. Besides, in [5] (at 92.4 µM (top of the series)), the activity change, positive = activation was 0.98% (inactive) and -12% (inactive). For the same compound, in assay [13], the max response was 13.3% (inactive).

As to `O=C/C=C/c1ccccc1`, the Potency entry in assay [1], in assay [2], in [3], in assay [7], in assay [8] and in [10] was “inactive” throughout. Also, the Potency result in [19], in [14], in assay [16] and in assay [17] was “inactive” throughout. The compound was classed as inactive in [18], in [6], in assay [9], in assay [11], in assay [12] and in [15].

Turning to `Nc1ccc(N)cc1`, the Potency result in assay [1], in assay [2], in assay [3], in assay [7], in [8] and in [10] was “inactive” each time. Moreover, the Potency result in assay [19], in assay [14], in [16] and in [17] was “inactive” throughout. The compound was called inactive in assay [18], in assay [6], in [9], in [11], in assay [12] and in assay [15]. For the same compound, the max response in assay [13] is 13.6% (inactive) and -13% (inactive).
